From ChEMBL document CHEMBL3988442, “University of Dundee, Small-Polar-MMV Screening Library” (2021) come the findings set out here.

Screen size: about 69,000 compounds; about 420 (0.61%) showed an effect of 50% or more. Many of the other results were omitted from the sample, so strong results are more common in it than they were.

The target in the assay is T1, Histidine--tRNA ligase (Leishmania infantum) (UniProt A4I591).
T1 sequence (whole entry): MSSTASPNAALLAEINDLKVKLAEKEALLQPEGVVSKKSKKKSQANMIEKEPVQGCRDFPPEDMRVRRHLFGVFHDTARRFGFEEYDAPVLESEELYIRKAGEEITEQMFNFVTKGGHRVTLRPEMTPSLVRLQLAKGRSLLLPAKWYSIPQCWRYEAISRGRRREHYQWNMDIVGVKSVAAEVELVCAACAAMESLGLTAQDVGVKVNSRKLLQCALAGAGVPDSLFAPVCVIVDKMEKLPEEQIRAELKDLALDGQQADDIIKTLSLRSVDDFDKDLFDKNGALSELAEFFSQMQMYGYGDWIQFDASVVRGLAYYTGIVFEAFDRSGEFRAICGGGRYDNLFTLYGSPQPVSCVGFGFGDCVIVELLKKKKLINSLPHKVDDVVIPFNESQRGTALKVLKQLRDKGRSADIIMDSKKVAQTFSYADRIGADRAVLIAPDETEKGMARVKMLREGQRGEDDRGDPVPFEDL
Kind of assay: Leishmania infantum Histidine tRNA synthetase (LdHisRS). As to conditions: 30 µM. It is filed as functional. Set-up: scale not given: in the data most compounds retested in dose-response had high values.
In the case of `O=C(O)c1ccccc1-c1ccc(CN2CC(c3ccncn3)C2)o1`, the Percent Effect was found to be 29.4%.

On to `CCn1cc(-c2cc(-c3ccn(C)c3)nc(N)c2C#N)cc1C#N`, for which the Percent Effect came to 10.4%.

As to `COc1cccc(CNc2nc(N3CCOCC3)ns2)c1OC`, the Percent Effect was determined as 13.5%.

With `O=C(c1ccc2nccnc2c1)N1CCN(CCO)[C@@H]2CS(=O)(=O)C[C@@H]21`, the Percent Effect amounted to 3.97%.

On to `CCC(C)Sc1ncc(-c2c(C#N)c(N)nc3c2COCC3)cn1` (stereo not drawn), for which the Percent Effect came to 2.17%.

For the molecule `Cc1ccc(C(=O)N2CCO[C@H]3[C@H](OCCN(C)C)CC[C@@H]32)cn1`, the Percent Effect came to 9.72%.

As to `Cc1nc(C)n(CC2CCCN2Cc2nc(C)c3ccccc3n2)n1` (stereo not drawn), the Percent Effect was determined as 56.5%.

Consider `O=C(c1cscn1)N1CC[C@@H]2[C@@H]1CCN2CC1CCOC1` (stereo partly drawn), for which the Percent Effect is 13.2%.

For `Cn1nc2c(cc1=O)CN(Cc1coc(-c3cccc(F)c3)n1)CC2`, the Percent Effect was 90.3%.

With `Cn1cc(NC(=O)c2ccccn2)cc(Cl)c1=O`, the Percent Effect turned out to be 10.3%.

Consider `Cc1n[nH]c(C)c1-c1cc(-c2cc[nH]c2)nc(N)c1C#N`, for which the Percent Effect is 31.9%.

As for `CSc1nsc(SCC(=O)c2cc3c(cc2Cl)NC(=O)C3)n1`, the Percent Effect is 13.2%.

`CNC(=O)[C@@H]1[C@@H](c2ccccc2)CN2CCN(Cc3cccs3)C[C@H]12`: the Percent Effect came out at 6.12%.

As to `COc1cccc(C(=O)N2C[C@@H](c3ccccc3)[C@@H]3NCCCC[C@@H]32)c1`, the Percent Effect worked out at 10.3%.

Turning to `O=C(c1ccnnc1)N1CCO[C@H]2[C@@H](OCc3cccnc3)CC[C@@H]21`, the Percent Effect was determined as 25.7%.

For the molecule `NC(=O)NC(=O)CN1CCN(CC2CC2)c2ccccc21`, the Percent Effect was found to be 31.2%.

On to `Cc1nnc(NCC2(c3ccccc3)CC2)c(C#N)c1C`, for which the Percent Effect is 9.62%.

`Cc1cc(N2CCOCC2)ccc1NC(C)c1nc(C(C)C)no1` (stereo not drawn): the Percent Effect is 39.1%.

On to `CC(=O)N1CCN2C[C@H](CO)[C@@H](c3ccccc3)[C@H]2C1`, for which the Percent Effect worked out at 2.04%.

As to `O=C1C[C@H]2CC[C@@H](CN1)N2C(=O)CCc1ccccc1`, the Percent Effect worked out at 8.39%.

Turning to `CC(=O)Nc1ccc2nc(CN(C)Cc3noc(C)n3)ccc2c1`, the Percent Effect was determined as 18.4%.

Turning to `COc1ccccc1C1(CNCc2cccc(O)c2)CCOCC1`, the Percent Effect was 109%.

`CC(C)Nc1nc(N2CCCC2)nc2c1CN(C)CC2`: the Percent Effect was 5.56%.

For the molecule `Cc1[nH]ccc1C(=O)N1C[C@H]2CC[C@@H]1CN(S(=O)(=O)N(C)C)C2`, the Percent Effect stood at 16.1%.

With `O=C(c1cc(-c2ccco2)cs1)N1CCCC1`, the Percent Effect came to 55%.

For the molecule `O=C1[C@H]2CN(CC3CCOCC3)C[C@H]2CN1c1ccsc1`, the Percent Effect was 8%.

Turning to `COCCN1CCCn2cnc(CNC(=O)N(C)C)c2C1`, the Percent Effect is 9.4%.

For the molecule `Cc1ccc(CN2CCN(Cc3nccn3C)[C@H]3CS(=O)(=O)C[C@H]32)o1`, the Percent Effect stood at 16.8%.

On to `CN(CCCOc1ccccc1)C(=O)CN1CCc2cncnc2C1`, for which the Percent Effect turned out to be 65.2%.

Turning to `CN(Cc1ccco1)C(=O)Nc1ccc(=O)n(C)c1`, the Percent Effect worked out at 102%.

For `CC(=O)N1[C@H](Cn2cncn2)C[C@@H]2CN(Cc3cccnc3)CC[C@@H]21`, the Percent Effect amounted to 13.9%.

As to `CCC1=N[C@@]2(CC[C@@H]3CN(CC(C)C)C[C@@H]32)C(=O)N1`, the Percent Effect was 11.1%.

`COc1cccc(CNCc2ccnc(N3CCOCC3)c2)c1OC`: the Percent Effect was 7.14%.

`O=C(Nc1c(N2CCCC2)cccc1N1CCCC1)c1ccccn1`: the Percent Effect amounted to 84.6%.

Regarding `CO[C@@H]1CC[C@H]2[C@H]1OCCN2Cc1ccc(F)c(F)c1`, the Percent Effect was 8.33%.

As for `O=C(NCc1ccco1)[C@@H]1CC[C@@H]2[C@@H](CCN2CC2CC2)O1`, the Percent Effect turned out to be 23.3%.

`COc1ccc(-c2nc(CN3CCc4c(ncn4C)C3)cs2)cc1`: the Percent Effect was determined as 57.5%.

On to `Cc1nn(C)c(C)c1S(=O)(=O)N1CC[C@@H]2O[C@@H](C)C[C@H]2C1`, for which the Percent Effect was 7.69%.

For the molecule `CC(C)(C)c1cc(CN2C[C@H]3CC[C@@H]2CN(Cc2cscn2)C3)n[nH]1`, the Percent Effect is 11.5%.

As for `O=C1N(c2cccc(F)c2)Cc2nc(=O)n(Cc3ccc(Cl)cc3)n21`, the Percent Effect is 9.78%.

As for `Cc1nnc(NC(=O)NCc2ccc(N3CCNC(=O)C3)cc2)s1`, the Percent Effect worked out at 39.8%.

With `Cc1cccc(C)c1OCC(=O)Nc1cccn(C)c1=O`, the Percent Effect was found to be 21%.

`Cc1ccc(CN2C[C@@H]3C[C@H](C(=O)NCC4CC4)N(C)[C@@H]3C2)o1`: the Percent Effect stood at 10.1%.

For `Cn1cc(N2C(=O)C[C@@H]3[C@@H]2CCN3C(=O)c2ccco2)cn1`, the Percent Effect stood at 16%.

In the case of `CN1CCCC[C@@H]2[C@H]1[C@@H](c1ccccc1)CCN2C(=O)c1cnccn1`, the Percent Effect stood at 25%.

As for `Cc1noc(C(C)Nc2ccc3oc(=O)[nH]c3c2)n1` (stereo not drawn), the Percent Effect was determined as 16.4%.

In the case of `COCCN1C[C@@H]2CN(c3cnccn3)C[C@@H]2C1=O`, the Percent Effect is 16%.

As to `Fc1cnc(N2CC[C@@H]3OC(COCc4cccnc4)CC[C@@H]32)nc1` (stereo partly drawn), the Percent Effect stood at 5.26%.

For the molecule `COC[C@@]12CCO[C@@H]1CCN(C(=O)Cc1ccccc1F)C2`, the Percent Effect came to 11.4%.

For the molecule `COCCN1CCCC(C)(c2cc(O)[nH]n2)C1` (stereo not drawn), the Percent Effect came to 47.1%.

`O=C1CO[C@H]2CN(S(=O)(=O)c3ccccc3)C[C@H]2N1CC1CCCCC1`: the Percent Effect was 27.8%.

Consider `c1cc(CN2CC[C@@H]3[C@@H](CO[C@H]3CN3CCOCC3)C2)cs1`, for which the Percent Effect is 18.1%.

With `COCc1cccc(NCc2cccnc2)c1`, the Percent Effect stood at 6.67%.
